# Shown are actives, neighbours in structure and some others; about 7.5% of the full set was active somewhere.
# FLuc counter – inhibits or activates purified firefly luciferase, miR-21 counter-screen; 360,000 compounds, 6.9% hits; Potency, µM (series often up to 57.5 µM), for inactives: at the highest dose activity change, negative = inhibition, usual class: inhibitors; P08659; AID 588342; purified FLuc, Km substrates, luminescence inhibition;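 note: plate controls were vehicle for no effect and reference inhibitor for full effect; nearly all actives have a fitted effect of over 55% in size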
# Target sequence (P08659 whole entry, looked up): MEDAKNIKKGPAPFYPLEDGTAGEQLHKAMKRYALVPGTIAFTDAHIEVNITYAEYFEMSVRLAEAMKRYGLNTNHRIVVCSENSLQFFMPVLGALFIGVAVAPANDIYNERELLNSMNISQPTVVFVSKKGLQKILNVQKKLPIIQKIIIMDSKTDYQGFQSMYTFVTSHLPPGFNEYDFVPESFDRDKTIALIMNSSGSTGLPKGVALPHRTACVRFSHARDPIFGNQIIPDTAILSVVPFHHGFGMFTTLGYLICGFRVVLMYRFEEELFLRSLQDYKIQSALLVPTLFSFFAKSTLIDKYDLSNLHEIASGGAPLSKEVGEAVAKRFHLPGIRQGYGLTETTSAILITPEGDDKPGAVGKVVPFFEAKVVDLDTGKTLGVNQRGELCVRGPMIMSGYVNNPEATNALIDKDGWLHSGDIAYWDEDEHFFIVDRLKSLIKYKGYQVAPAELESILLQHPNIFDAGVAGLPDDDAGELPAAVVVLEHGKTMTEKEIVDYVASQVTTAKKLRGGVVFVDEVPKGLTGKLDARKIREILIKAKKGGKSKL
#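 Purified P. pyralis luciferase, 10 nM final, with Km-level 10 uM D-luciferin and 10 uM ATP in 50 mM Tris acetate pH 7.5, 10 mM Mg acetate, 0.01% Tween-20, 0.05% BSA; 6-point qHTS titration about 60 µM downward; luminescence read.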
# ELG1 genotoxic – inducers of genotoxicity in HEK293T ELG1-luciferase cells; Potency, µM (doses to about 46 µM), without a hit: at the top dose activity change, positive = activation, most hits filed as activators; HEK293T ELG1-luciferase reporter, luminescence, 16 h; 330,000 compounds, 1.3% hits; note: % of control where 0% means no effect; nearly all actives have a fitted effect of over 60% in size
#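 Step 1: seed 2,000 HEK293T ELG1-luciferase cells per well. Step 2: add compound or DMSO, incubate 16 hr at 37 °C. Step 3: ONE-Glo, 30 min at room temperature, read luminescence.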
# NPC1 prom act – NPC1 promoter activation; Huh7 NPC1 promoter luciferase reporter, 24 h; Potency, µM (doses to about 9.22 µM), inactives show top-dose activation, most hits filed as activators; 320,000 compounds, 2.4% hits; AID 485313; note: % of control where 0% means no effect; nearly all actives have a fitted effect of over 60% in size
#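 Huh7 reporter cells (NPC1 promoter driving luciferase) are dosed with compound for 24 h at 37 °C, 5% CO2; luciferase detection reagent is then added and luminescence measured after 10 min at ambient temperature.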
# Rab9 prom act – activates the Rab9 promoter; Huh7 Rab9 promoter-luciferase reporter, luminescence, 24 h; Potency, µM (highest dose often 9.22 µM), for the others: top-dose activation, negative = inhibition, actives largely listed as activators; 320,000 compounds, 2.8% hits; note: % of control where 0% means no effect; nearly all actives have a fitted effect of over 60% in size
#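 Rab9 promoter-driven luciferase in stably transfected Huh7 cells; 1500 cells/well rested 2 h, exposed to compound in DMSO for 24 h at 37 °C, 5% CO2. Luminescence read 10 min after adding luciferase reagent at ambient temperature.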
# Luc counter – blocks Kinase-Glo luciferase, a counter-screen artifact | Q27757 | Kinase-Glo luciferase, ATP luminescence, 8 min | Potency, µM (doses to about 38.3 µM), for the others: at the highest dose activity change, negative = inhibition, actives largely listed as inhibitors | 200,000 compounds, 0.28% hits; note: % is set by controls: 0 for no effect and ±100 for the full control effect; nearly all actives have a fitted effect of over 60% in size
#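 Light output from Kinase-Glo luciferase with luciferin and 10 uM ATP in 50 mM imidazole pH 7.2, KCl, MgCl2, Tween 20, BSA; compound pin-delivered, 8-min ambient incubation, then luminescence read.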
# SMN2 splice enh – increases expression of the SMN2 splice variant | 210,000 compounds, 2.8% hits | HEK293 SMN2-luciferase splicing reporter, luminescence, 30-36 h | AID 1458 | Potency, µM (highest dose often 46.1 µM), inactives show at the highest dose activity change, positive = activation, hits mostly activators; note: % of control where 0% means no effect; nearly all actives have a fitted effect of over 55% in size
#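 HEK293 cells carry an SMN2 minigene-luciferase reporter in which exon 7 inclusion puts luciferase in frame. Cells were seeded at 2000 cells/well, attached for 10-12 hours, then exposed to compounds for 30-36 hours at 37C before ONE-Glo luminescence.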
# Active calls of the source: *; ? = inconclusive; · = no result given; [ ] = dose if it differs, or a comment. Calls come from the whole dose curve; as a rule, active = well fitted curve in the direction sought with a large enough effect; inconclusive = small, poorly fitted or top-dose-only effect, or another doubt; inactive = no such curve, though single readings can be large; an effect the other way counts as inactive or inconclusive. Potency is the fitted concentration of half-maximal effect.
SMILES,FLuc counter,ELG1 genotoxic,NPC1 prom act,Rab9 prom act,Luc counter,SMN2 splice enh
Nc1ccc(CCn2ccnc2)cc1,1%,-1%,2%,-1%,·,·
C[n+]1c(/C=C/c2ccc3c(c2)OCO3)ccc2ccccc21,11µM*,?,8%,15%,-26%,-95%
C[Si](C)(C)Cl,·,·,·,·,·,5%
COCCCn1c(=S)[nH]c2sc3c(c2c1=O)CCCC3,19µM*,-8%,-3%,-4%,·,·
NNC(=O)c1ccc(COc2ccc3ccccc3c2)cc1,6µM*,1%,?,18%,·,·
Cc1cc(C)c2c(=O)nc(SCc3ccccc3C)n(C3CC3)c2n1,-4%,·,·,·,·,·
O=C(O)c1ccc(N/N=C/c2cc3ccccc3nc2Cl)cc1,0.76µM*,?,1.4µM*,2µM*,·,·
Oc1ccc(Cl)cc1C1=Nc2ccccc2N=C(c2ccccc2)C1,-1%,·,·,·,·,29%
Cc1ccccc1CNC(=O)c1ccc2nc(C(C)C)oc2c1,4%,·,·,·,·,·
Cc1nn(-c2ccccc2)c(Cl)c1/C=N/Nc1nc2ccccc2n1C,2.4µM*,8%,3.5µM*,?,-28%,11µM*
CC1CCc2sc(C(=O)NC(C)C3CCCO3)cc2C1 (configuration not stated),11µM*,?,?,?,·,·
Cc1occc1C(=O)Nc1cccc(C(=O)O)c1,9.5µM*,?,2.2µM*,2.8µM*,12%,?
Cn1c(=S)[nH]c2sc3c(c2c1=O)CCC(C(C)(C)C)C3 (configuration not stated),4.3µM*,7%,?,?,·,·
COc1ccc(N/C=C2\CCc3ccccc3C2=O)cc1,0.054µM*,?,0.25µM*,0.1µM*,11µM*,·
Cn1c(C2CCCCC2)nc2cc(N)ccc21,-20%,2%,0%,-1%,·,·
CN(C)C(=O)c1ccc(-c2ccc3ncnc(NC4CCNCC4)c3c2)cc1,·,·,·,·,-1%,4%
Cc1ccc(NC(=O)CN2C(=O)CC(c3ccc(F)cc3)=Nc3ccccc32)cc1F,-6%,·,·,·,·,·
CCCn1c(-c2ccc[nH]c2=O)nc2cc(C)c(C)cc21,13µM*,?,0%,19%,-24%,·
CCCCNC(=O)c1cccc(-n2cnc3cccnc32)c1C,1%,·,·,·,·,·
CCCCOC(=O)C(C)Sc1n[nH]c(=O)[nH]c1=O (configuration not stated),-1%,-1%,-4%,2%,·,·
CCOc1ccc(CNC(=O)c2ccc(CSc3nc4ccncc4n3Cc3ccc(F)cc3)cc2)cc1,-9%,·,·,·,·,-20%
O=C(Nc1cccc(C(=O)O)c1)/C(=C\c1ccc2c(c1)OCO2)NC(=O)c1ccc(Br)o1,21µM*,10%,?,?,-2%,?
COc1ccc(-c2nc(C#N)c(N3CCCCC3)o2)cc1,?,-4%,1%,1%[1.84 µM],·,·
Cc1cccn2c(N)c(-c3ccccc3)nc12,11µM*,?,?,3.5µM*,-19%,27%
Cn1c2ccccc2c(=O)c2ccc(C#Cc3ccc(N)cc3)cc21,?,5%,16%,21%,·,·
SMILES,FLuc counter,ELG1 genotoxic,NPC1 prom act,Rab9 prom act,Luc counter,SMN2 splice enh
Cc1[nH]n(-c2ccccc2)c(=O)c1N=Nc1ccc2c(c1)OCCO2,6µM*,?,?,4µM*,-1%,18µM*
COc1ccc(-c2cc(C(=O)N/N=C/c3cccnc3)c3ccccc3n2)cc1,1.1µM*,3%,3%,24%,·,·
COc1cc(-c2noc(-c3ccc(N(C)C)c([N+](=O)[O-])c3)n2)cc(OC)c1OC,15µM*,·,·,·,·,·
CC1(c2ccc(OC(F)F)cc2)NC(=O)N(CC(=O)Nc2ccccc2)C1=O (configuration not stated),-8%,8%,-3%,3%,·,·
O=C(O)/C=C\C(=O)Nc1ccc(F)c(F)c1F,0%,0%,-1%,-2%,·,·
COc1cccc(N2CCN(c3cnc4ccccc4n3)CC2)c1,24µM*,8%,?,1.6µM*,-3%,14%
Cc1c(Nc2ncccc2C(=O)O)cccc1C(F)(F)F,19µM*,?,0%,10%,-4%,-5%
Cc1cccnc1NC(=O)c1cc2ccccc2oc1=O,0.6µM*,2.1µM*,1.8µM*,1µM*,-19%,20µM*
COC(=O)c1ccc(NC(=O)c2ccccc2NS(C)(=O)=O)cc1,12µM*,-4%,0%,1%,-2%,6%
CN(C)C(=O)n1nnnc1Cc1ccc(-c2ccccc2)cc1,·,·,·,·,3%[39.9 µM],·
Clc1ccc(Cn2ccc(C3CC3)n2)cc1,?,14%,8%,-29%,-2%,·
Cc1cccc(NS(=O)(=O)c2ccc(C)c(C(=O)NCC(c3ccco3)N3CCCCC3)c2)c1 (configuration not stated),2%,-8%,-2%,3%,·,·
C=CCSC1=NC(=O)/C(=C/c2cccs2)S1,19µM*,?,-8%,-5%,-2%,20%
Cn1c2c(c(=O)n(C)c1=O)C(c1ccccc1C(F)(F)F)CC(=O)N2 (configuration not stated),-1%,·,·,·,·,-11%
CC(=O)c1ccc(N2CCN(c3ccc(NC(=O)c4cccs4)cc3C(=O)O)CC2)cc1,-11%,·,·,·,·,·
COC(=O)c1ccc(-c2nc3ccc(C)cc3o2)cc1,1.2µM*,?,?,?,-2%,4.5µM*
C=CCc1cc(OC)ccc1OCCN1CC(C)OC(C)C1 (configuration not stated),3%,-3%,-3%,0%,·,·
Cn1c(CC(=O)Nc2ccccc2F)nnc1SCC(=O)Nc1ccccc1Br,-1%,2%,-3%,3%,·,·
Cc1ccc(N=Nc2c(N)n(-c3ccccc3)[nH]c2=O)cc1,4.8µM*,?,?,?,-11%,?
O=C(Nc1ccccc1)O/N=C/c1ccncc1,?,7%,3%,5%,2%,2%
CC(=O)c1cccc(NC(=O)Nc2ccccc2)c1,12µM*,2%,25%,16%,·,·
COc1cccc(CNc2ncnc3onc(-c4ccc(F)cc4)c23)c1,-6%,·,·,·,·,·
O=C(NCC1CCCO1)c1ccccc1-c1nc(-c2ccc(Cl)cc2)no1 (configuration not stated),15µM*,-7%,3%,-6%,2%,-4%
